Screens deposited in PubChem by National Center for Advancing Translational Sciences (NCATS).
FLuc inh = blocks purified firefly luciferase enzyme activity. 76,000 compounds, 2.5% hits. purified P. pyralis luciferase, luminescence, biochemical. Potency, µM (top dose mostly 115 µM), actives largely listed as inhibitors; also: nearly all actives have a fitted effect of over 65% in size
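Inhibitors were tested against purified firefly luciferase in a biochemical, low-substrate format (both substrates at 10uM) and luminescence measured with a CCD imager.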
HEK293 tox = cytotoxic compounds in HEK 293 cells. HEK 293 viability, ATP luminescence (CellTiter-Glo), 48-72 h. Potency, µM (highest dose often 115 µM), without a hit: at the highest dose activity change, negative = cytotoxicity, usual class: inhibitors. 94,000 compounds, 6.6% hits; also: nearly all actives have a fitted effect of over 60% in size
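qHTS cytotoxicity; HEK 293, 250 cells/well; compound pinned; 48 or 72 hr, 37 degree Celsius, 5% CO2, 95% humidity; CellTiter-Glo, 10 min RT; luminescence (ATP).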
GPT2 inhibitor = GPT2 alanine aminotransferase inhibition | Q8TD30 | Recombinant GPT2, coupled pyruvate oxidase/HRP Amplex Red fluorescence | 100,000 compounds, 0.25% hits | Potency, µM (highest dose often 57.7 µM), for inactives: at the top dose activity change, negative = inhibition, most hits filed as inhibitors; also: nearly all actives have a fitted effect of over 60% in size
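Recombinant GPT2 (10ng/uL) with 250uM a-KG and 2mM L-alanine, 30 min at room temperature, in HEPES pH 7.5 buffer. Pyruvate detected by pyruvate oxidase/HRP/Amplex Red fluorescence after 30 min in the dark; AOA (50uM) as positive control.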
hNpr1 antagonist = blocks ANP-stimulated signaling of human Npr1 receptor; P16066; HEK293 hNpr1 GloSensor cGMP, ANP-stimulated luminescence; Potency, µM (top dose mostly 46.3 µM), for the others: top-dose activity change, negative = inhibition, hits mostly inhibitors; 76,000 compounds, 1.6% hits; calls by dose curve; also: nearly all actives have a fitted effect of over 60% in size
Target sequence (P16066 whole entry, looked up): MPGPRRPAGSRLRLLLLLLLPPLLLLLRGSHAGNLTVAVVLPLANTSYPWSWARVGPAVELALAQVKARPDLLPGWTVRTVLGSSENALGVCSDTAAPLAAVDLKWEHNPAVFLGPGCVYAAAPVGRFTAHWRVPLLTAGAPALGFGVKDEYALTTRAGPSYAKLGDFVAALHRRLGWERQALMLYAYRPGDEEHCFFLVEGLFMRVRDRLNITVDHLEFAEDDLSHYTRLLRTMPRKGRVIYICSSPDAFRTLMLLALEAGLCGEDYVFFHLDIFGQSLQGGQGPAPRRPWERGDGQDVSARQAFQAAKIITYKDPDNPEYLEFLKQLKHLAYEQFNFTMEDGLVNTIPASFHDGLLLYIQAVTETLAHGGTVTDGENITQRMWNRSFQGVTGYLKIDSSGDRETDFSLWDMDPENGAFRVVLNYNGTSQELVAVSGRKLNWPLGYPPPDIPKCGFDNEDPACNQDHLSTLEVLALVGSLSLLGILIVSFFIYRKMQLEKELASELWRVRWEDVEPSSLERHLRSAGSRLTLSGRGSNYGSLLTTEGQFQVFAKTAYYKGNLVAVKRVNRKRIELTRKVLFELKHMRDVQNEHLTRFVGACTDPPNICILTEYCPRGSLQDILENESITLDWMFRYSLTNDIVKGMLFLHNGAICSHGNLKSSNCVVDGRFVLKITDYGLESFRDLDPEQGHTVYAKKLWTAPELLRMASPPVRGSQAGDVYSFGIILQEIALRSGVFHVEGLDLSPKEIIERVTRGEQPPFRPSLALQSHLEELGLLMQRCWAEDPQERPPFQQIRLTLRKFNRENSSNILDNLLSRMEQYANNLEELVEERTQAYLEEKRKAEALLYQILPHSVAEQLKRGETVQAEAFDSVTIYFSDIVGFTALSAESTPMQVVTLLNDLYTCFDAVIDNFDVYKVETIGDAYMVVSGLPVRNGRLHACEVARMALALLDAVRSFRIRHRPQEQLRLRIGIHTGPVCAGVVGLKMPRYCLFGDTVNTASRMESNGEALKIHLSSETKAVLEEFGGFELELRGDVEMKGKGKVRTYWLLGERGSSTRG
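HEK293 cells stably expressing human Npr1 and cGMP GloSensor pGS-40F, loaded 2 h with 2% GloSensor reagent, given compound 30 min at room temperature. Luminescence read before and 20 min after 0.1 nM hNppA.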
NIH3T3 tox = NIH 3T3 cell cytotoxicity | NIH 3T3 viability, CellTiter-Glo ATP luminescence, 48-72 h | Potency, µM (series often up to 96.7 µM), without a hit: at the highest dose activity change, negative = cytotoxicity, actives largely listed as inhibitors | 94,000 compounds, 4.3% hits; also: nearly all actives have a fitted effect of over 55% in size
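First NIH 3T3 cells are plated at 400 cells/well; next compound is pinned in; then plates incubate 48 or 72 hr at 37 °C; finally CellTiter-Glo is added and luminescence read after 10 min.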
The depositor's hits bear a star; i = inactive; ? = inconclusive; . = no result given; [ ] = remark or other dose. An excerpt weighted towards active compounds, which were near 10% of everything screened. Unless noted, calls follow the shape of the dose curve; as a rule, active = well fitted curve in the direction sought with a large enough effect; inconclusive = small, poorly fitted or top-dose-only effect, or another doubt; inactive = no such curve, though single readings can be large; an effect the other way counts as inactive or inconclusive. % is scaled to controls: 0 for no effect and ±100 for the full control effect; potency is read from the fitted curve at half-maximal effect.

SMILES	FLuc inh	HEK293 tox	GPT2 inhibitor	hNpr1 antagonist	NIH3T3 tox
Cn1ncc2c(C(=O)N3CCC(c4ccccc4)CC3)cc(-c3ccccc3C(F)(F)F)nc21	.	45µM*	.	.	28µM*
COc1ccc(C)cc1NC(=O)Cn1c(N2CCc3ccccc3C2)nc(C)cc1=O	i	-1%	i	1%	-4%
CN(C)CC(C)(C)NC(=O)c1csc2nc(-c3cccc(C(F)(F)F)c3)cn12	i	45µM*	1%[11.5 µM]	-9%	?
CN(C)C(=O)c1ccc(-c2cnc3[nH]cc(CC(=O)N4CCOCC4)c3c2)cc1	i	?	i	-2%[70.6 µM]	?
COc1ccc(Nc2ccnc(N3CCCC(C(=O)NCc4ccccc4Cl)C3)n2)cc1 (stereo not given)	.	35µM*	i	.	35µM*
CN(Cc1ccc(F)cc1)C(=O)c1cn(Cc2ccccc2C(F)(F)F)nn1	i	7.9µM*	?	4%	?
Cc1cc(C)cc(NC(=O)c2ccc3c(c2)N(C)C2CCCCCN2C3=O)c1 (stereo not given)	i	?	i	0%	-25%
COc1ccccc1Nc1ccnc(N2CCC(N[S+](=O)([O-])c3c(C)noc3C)CC2)n1	.	?	5%	.	?
Cc1ccc(S(=O)(=O)Nc2ccc3c(c2)CN(CCc2ccc(F)cc2)C(=O)C(C)O3)cc1F (stereo not given)	i	?	i	-18%	?
CC1(C(=O)NC2COC2)CN(Cc2ccccc2)Cc2ccc(Nc3ccccc3)nc21 (stereo not given)	i	89µM*	-3%[88.5 µM]	-2%[70.6 µM]	40µM*
CC(C)N1C[C@@H](CO)[C@H](c2nc(-c3cccnc3)no2)C1	20µM*	?	i	3%	-6%
Cc1ccc(OC(=O)N2CCC(COc3ccc4c(cnn4CCC(=O)O)c3)CC2)cc1	i	?	3%[88.5 µM]	-1%[70.6 µM]	-41%[138 µM]
CN1C(=O)[C@H](OC(N)=O)[C@@H](C(=O)Nc2ccccc2)C12CCN(C(=O)c1ccco1)CC2	.	-30%	.	.	?
O=C(C1CCCCC1)N(CCN1CCN(c2ccccc2O)CC1)c1ccccn1	.	.	i	.	.
COc1cncc(Nc2cnc3ccc(-c4ccccc4OC)nn23)c1	i	?	?	?	?
O=C(C1CCCN1C(=O)c1ccc(C(F)(F)F)cc1)N1CCC(c2ccccc2)CC1 (stereo not given)	.	?	2%	.	?
OCc1ccc(CN2C[C@H](O)C[C@H]2c2nc(-c3ccc(OC(F)(F)F)cc3)no2)o1	45µM*	?	?	-12%[70.6 µM]	?
CN(C)CCCOCC1(C)COc2ccc(C(=O)Nc3ccc(F)c(Cl)c3)cc2N1 (stereo not given)	i	63µM*	-14%[88.5 µM]	-13%[70.6 µM]	40µM*
CC1=C[C@@H](CN2CCN(c3ccccn3)CC2)[C@H](C(C)C)C[C@H]1Cc1nnc(-c2ccc([N+](=O)[O-])cc2)o1	i	?	-2%	2%	?
CN1Cc2ccc(Nc3ccccc3)nc2C(C)(C(=O)NCc2cccs2)C1 (stereo not given)	i	71µM*	?	-20%[70.6 µM]	?
COCCC(=O)NCCC1CCN(C(=O)Nc2ccc(C)cc2)CC1	?	16%	i	3%	i
Cc1cc(C)cc(C(=O)N2CCN(c3cc(-c4ccc(Cl)cc4)[nH]n3)CC2)c1	i	40µM*	i	?	40µM*
CC(C)c1noc([C@@H]2C[C@H]3C(=O)NCCCCCCN(C(=O)CCc4ccccc4)[C@H]3C2)n1	i	?	i	0%	-20%
O=C(Cn1nc2c(cc1=O)CCCC2)N1CCN(Cc2ccccc2Cl)CC1	i	?	i	7%	28µM*
O=C(NCc1cccc(Cl)c1)c1cnc2c(c1)N(C(=O)CCc1ccccc1)CCC2	i	?	-6%[88.5 µM]	-18%[70.6 µM]	100µM*
SMILES	FLuc inh	HEK293 tox	GPT2 inhibitor	hNpr1 antagonist	NIH3T3 tox
COc1ccc(CN2C[C@H](O)C[C@H]2c2nc(CS(=O)(=O)c3ccc(F)cc3)no2)cc1	i	-4%	4%	-1%	-14%
COc1cccc(CN2CCCC(Cc3ncc(C)n3Cc3ccccc3)C2)c1OC (stereo not given)	i	50µM*	i	-23%	?
O=C(Cc1c[nH]c2ncc(-c3ccccc3F)cc12)NCc1cccnc1	?	?	-17%[88.5 µM]	-24%[70.6 µM]	?
Cc1ccc(C(=O)N2CCC(n3c(=O)[nH]c4ccccc43)CC2)cc1	.	-26%[172 µM]	i	.	3%[138 µM]
CCOc1ccc(CN2CCC(CO)(Cc3ccccc3Cl)CC2)cc1	i	79µM*	2%	2%	?
CCCCn1c(=O)c(C(=O)NCc2ccccn2)nc2cccnc21	.	-1%[172 µM]	i	.	?
O=C1Nc2ccccc2CN(Cc2ccc(C(F)(F)F)cc2)C12CCNCC2	.	28µM*	5%	.	22µM*
CCn1ncc(N2CCCC(CC(=O)N(C)Cc3ccccc3)C2)cc1=O (stereo not given)	i	?	-3%	0%	-23%
c1ccc(-c2cc(CC3(NCC4CCCCC4)COC3)no2)cc1	i	100µM*	3%[88.5 µM]	?	?
Cc1csc(NC(=O)c2cnc3c(c2)N(C(=O)CCc2ccccc2)CCC3)n1	i	?	-26%[88.5 µM]	-1%[70.6 µM]	89µM*
CC(C)NC(=O)c1ccc2nnc(-c3cccc(OC(F)(F)F)c3)n2c1	.	?	i	.	?
O=C(NC1CCCN(c2cc(-c3ccc(F)cc3)[nH]n2)C1)c1cccc(F)c1 (stereo not given)	i	32µM*	-2%	-9%	?
O=S(=O)(c1cccs1)N1CCN(c2ccnc3ccnn23)CC1	.	?	i	.	?
O=c1n(Cc2ccc3ccccc3n2)nc(C2CCNCC2)n1Cc1ccccc1	i	-8%	i[11.5 µM]	5%	-11%
O=C1NCCCCCCN(S(=O)(=O)c2cccc3cccnc23)[C@H]2CCC[C@@H]12	i	?	0%	6%	-10%
CCS(=O)(=O)N1CCC([C@@H](C)n2c(C)c(C(=O)NCc3c(OC)cc(C)[nH]c3=O)c3ccccc32)CC1	.	.	-2%	.	.
Fc1ccccc1-c1nnc([C@H]2CCN(C3CCOCC3)C2)o1	71µM*	i	i	-1%[70.6 µM]	1%[138 µM]
CN(Cc1ccccc1F)C1CCc2ccccc21 (stereo not given)	i	?	-8%[88.5 µM]	0%[70.6 µM]	-3%[138 µM]
Cc1noc(C)c1CC(=O)N1CCC2(CC1)CN([S+](C)(=O)[O-])Cc1ccccc1O2	.	-2%	i	.	-10%
CCCCn1c(=O)c(C(=O)N2CCN(C(=O)N(C)C)CC2)nc2cccnc21	.	-1%	i	.	-4%
